Test [1] can be described thus: A CellTox Green Cytotoxicity Assay to monitor cytotoxicity in HEK293 cells - 40 hour (AID 1224871). Also: nearly all actives have a fitted effect of over 45% in size. Also: potency is read from the fitted curve at half-maximal effect. The gist of the method:
(§1)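 Each value comes from one timepoint of a single continuous run in which HEK293 cells with CellTox Green were exposed to compound for up to 40 h at 37 C, dye fluorescence rising with cell death.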

Test [2] is described as follows: qHTS RealTime-Glo MT Cell Viability Assay in HEK293 cells - 16 hour (AID 1224872). Also: nearly all actives have a fitted effect of over 50% in size. Also: potency is read from the fitted curve at half-maximal effect. Put shortly:
(§2)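 Reads taken at 0, 8, 16, 24, 32 and 40 h from the same wells. HEK293 cells (600/well) carried RealTime-Glo reagents from seeding, with compound added after a 5 h settle at 37 C.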

Test [3] in a line: qHTS RealTime-Glo MT Cell Viability Assay in HepG2 cells - 8 hour (AID 1224873). Also: nearly all actives have a fitted effect of over 55% in size. Also: potency is read from the fitted curve at half-maximal effect. Put shortly:
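HepG2 cells (600/well) mixed with RealTime-Glo MT reagent, settled 5 h at 37 C/5% CO2 before compound addition. Nonlytic NanoLuc luminescence from viable-cell prosubstrate reduction read repeatedly during 40 h treatment at 37 C.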
In general terms: Quantitative high-throughput screening tests each substance at several concentrations.

Test [4] is described as follows: A CellTox Green Cytotoxicity Assay to monitor cytotoxicity in HEK293 cells - 24 hour (AID 1224875). Also: nearly all actives have a fitted effect of over 45% in size. Also: potency is read from the fitted curve at half-maximal effect. The gist of the method: as §1
Test [5] is described as follows: A CellTox Green Cytotoxicity Assay to monitor cytotoxicity in HepG2 cells - 16 hour (AID 1224876). Also: nearly all actives have a fitted effect of over 45% in size. Also: potency is read from the fitted curve at half-maximal effect. Put shortly:
(§3)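 Continuous culture of HepG2 cells with a membrane-impermeant DNA dye; rising fluorescence marks dead cells. Compound exposure lasted up to 40 h at 37 C, with reads every 8 h from 0 h.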

Test [6] in a line: qHTS RealTime-Glo MT Cell Viability Assay in HepG2 cells - 32 hour (AID 1224877). Also: nearly all actives have a fitted effect of over 55% in size. Also: potency is read from the fitted curve at half-maximal effect. The gist of the method: (§4)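 HepG2 suspension premixed with RealTime-Glo reagents is plated at 600 cells per well and left 5 h at 37 C/5% CO2. Compounds in DMSO then go in, and bioluminescence reflecting viable cell number is recorded over 40 h.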
Test [7] is described as follows: A CellTox Green Cytotoxicity Assay to monitor cytotoxicity in HepG2 cells - 24 hour (AID 1224878). Also: nearly all actives have a fitted effect of over 45% in size. Also: potency is read from the fitted curve at half-maximal effect. The gist of the method: as §3
Test [8] can be described thus: A CellTox Green Cytotoxicity Assay to monitor cytotoxicity in HepG2 cells - 40 hour (AID 1224879). Also: nearly all actives have a fitted effect of over 40% in size. Also: potency is read from the fitted curve at half-maximal effect. The gist of the method:
as §3

Test [9] can be described thus: A CellTox Green Cytotoxicity Assay to monitor cytotoxicity in HEK293 cells - 32 hour (AID 1224881). Also: nearly all actives have a fitted effect of over 40% in size. Also: potency is read from the fitted curve at half-maximal effect. The gist of the method:
as §1

Test [10] is described as follows: A CellTox Green Cytotoxicity Assay to monitor cytotoxicity in HepG2 cells - 0 hour (AID 1224882). Also: nearly all actives have a fitted effect of over 35% in size. The gist of the method:
as §3

Test [11] can be described thus: A CellTox Green Cytotoxicity Assay to monitor cytotoxicity in HepG2 cells - 32 hour (AID 1224883). Also: nearly all actives have a fitted effect of over 50% in size. Also: potency is read from the fitted curve at half-maximal effect. Put shortly:
as §3

Test [12] can be described thus: A CellTox Green Cytotoxicity Assay to monitor cytotoxicity in HEK293 cells - 8 hour (AID 1224884). Also: nearly all actives have a fitted effect of over 35% in size. Also: potency is read from the fitted curve at half-maximal effect. Put shortly: as §1
Test [13] can be described thus: qHTS RealTime-Glo MT Cell Viability Assay in HepG2 cells - 16 hour (AID 1224885). Also: nearly all actives have a fitted effect of over 50% in size. Also: potency is read from the fitted curve at half-maximal effect. The gist of the method:
as §4

Test [14] is described as follows: qHTS RealTime-Glo MT Cell Viability Assay in HEK293 cells - 24 hour (AID 1224886). Also: nearly all actives have a fitted effect of over 50% in size. Also: potency is read from the fitted curve at half-maximal effect. Put shortly: as §2
A short description of test [15]: qHTS RealTime-Glo MT Cell Viability Assay in HEK293 cells - 8 hour (AID 1224887). Also: nearly all actives have a fitted effect of over 50% in size. Also: potency is read from the fitted curve at half-maximal effect. Put shortly:
(§5)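 qHTS format; HEK293 cells with NanoLuc/prosubstrate reagent, 37 C/5% CO2 for 5 h pre-dosing; compounds 23 nL in DMSO; luminescence at each time point reflects viable cells.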

The nature of test [16]: A CellTox Green Cytotoxicity Assay to monitor cytotoxicity in HEK293 cells - 16 hour (AID 1224888). Also: nearly all actives have a fitted effect of over 35% in size. Also: potency is read from the fitted curve at half-maximal effect. The gist of the method:
as §1

Test [17] in a line: A CellTox Green Cytotoxicity Assay to monitor cytotoxicity in HepG2 cells - 8 hour (AID 1224890). Also: nearly all actives have a fitted effect of over 45% in size. Also: potency is read from the fitted curve at half-maximal effect. The gist of the method: as §3
The nature of test [18]: qHTS RealTime-Glo MT Cell Viability Assay in HepG2 cells - 0 hour (AID 1224889). Also: nearly all actives have a fitted effect of over 50% in size. Put shortly: as §4
The nature of test [19]: qHTS RealTime-Glo MT Cell Viability Assay in HEK293 cells - 40 hour (AID 1224874). Also: nearly all actives have a fitted effect of over 50% in size. Also: potency is read from the fitted curve at half-maximal effect. To be noted: RealTime-Glo luminescence; max response: hits give low values. The gist of the method:
as §5

Test [20] is described as follows: qHTS RealTime-Glo MT Cell Viability Assay in HEK293 cells - 0 hour (AID 1224880). Also: nearly all actives have a fitted effect of over 45% in size. Also: potency is read from the fitted curve at half-maximal effect. Put shortly:
as §5

The record followed here is PubChem BioAssay (Tox21).

A number with no mark means an inactive call. Results filed as inconclusive are left out. Activity calls are given as the source filed them. Calls follow the shape of the dose curve; as a rule, active = well fitted curve in the direction sought with a large enough effect in the repeat runs; inconclusive = weak or mixed curves; inactive = no such curve, though single readings can be large; an effect the other way counts as inactive or inconclusive.
% is scaled to controls: 0 for no effect and ±100 for the full control effect.

On to `CCCCC(CC)CN=C(N)NC(N)=NCCCCCCN=C(N)NC(N)=NCC(CC)CCCC` (stereo not given), for which the Potency was 8.49 µM (active) in test [1]; 6.74 µM (active) in test [2]; 19 µM (active) in [3]; 7.56 µM (active) in test [4]; 8.49 µM (active) in [5]; 8.49 µM (active) in test [6]. For the same molecule, the Potency in test [7] was 9.52 µM (active); in [8] it was 8.49 µM (active); in test [9], 9.52 µM (active); in [11], 8.49 µM (active); in [12], 13.4 µM (active); in [13], 10.7 µM (active). For the same molecule, the Potency was 5.35 µM (active) in test [14], 8.49 µM (active) in test [15], 8.49 µM (active) in test [16] and 10.7 µM (active) in test [17]. In addition, in [10], the Potency result is “inactive”.
Regarding `O=C(NO)C1(NS(=O)(=O)c2ccc(Oc3ccc(F)cc3)cc2)CCOCC1`, the Potency entry in [1], in [2], in [3], in test [4], in test [6] and in [7] was “inactive” each time. For the same molecule, the Potency result in test [8], in [10], in test [11], in [12], in test [13] and in [14] was “inactive” throughout. For the same molecule, the Potency result in [15], in [16], in [18] and in test [17] was “inactive” throughout.
Consider `CNc1ccc(O)cc1`, for which the Potency in test [1] was 9.75 µM (active); in test [2] it was 13.8 µM (active); in test [3] it was 48.9 µM (active); in test [19], 12.3 µM (active); in test [8], 48.9 µM (active); in test [20] it was 17.3 µM (active). The Potency in test [9] is 12.3 µM (active); in [11], 54.8 µM (active); in test [13], 48.9 µM (active); in test [14] it was 12.3 µM (active); in test [15], 15.5 µM (active). Also, the Potency entry in test [10] and in [12] was “inactive” in each case.
With `Cc1c(C)c2c(c(C)c1O)CCC(C)(COc1ccc(CC3SC(=O)NC3=O)cc1)O2` (stereo not given), the Potency entry in test [1], in test [3], in [4], in test [5], in [6] and in test [7] was “inactive” each time. The Potency result in [8], in test [20], in [9], in test [10], in [11] and in test [13] was “inactive” in each case. Also, the Potency entry in test [16], in [18] and in test [17] was “inactive” throughout. For the same molecule, the Potency in test [2] and in test [14] was 43.6 µM (active) each time.
Take `CCOC(=O)c1nc(C(Cl)(Cl)Cl)n(-c2ccc(Cl)cc2Cl)n1`: the Potency result in test [1], in [2], in test [4], in [5], in test [7] and in test [8] was “inactive” each time. The Potency entry in [20], in test [9], in test [10], in test [11], in test [12] and in [14] was “inactive” in each case. Moreover, the Potency result in test [17] was “inactive”. Also, in test [19], the max response was -11.5%.
As for `CCc1cc(Cc2cc(CC)c(N)c(CC)c2)cc(CC)c1N`, the Potency result in test [1], in test [4], in test [5], in test [6], in test [7] and in test [9] was “inactive” each time. Also, the Potency result in [10], in test [13], in [16], in [18] and in [17] was “inactive” each time. The Potency in test [2] is 24.5 µM (active); in [19] it was 27.5 µM (active); in test [14], 27.5 µM (active); in test [15], 27.5 µM (active).
`CCCCCCCCCCCCCCCCCC[N+](C)(C)C`: the Potency in test [1] was 21.9 µM (active); in test [2], 24.6 µM (active); in test [19] it was 7.79 µM (active); in test [4], 39 µM (active); in test [8], 49.1 µM (active); in test [9] it was 21.9 µM (active). In addition, the Potency in test [11] is 49.1 µM (active); in test [12] it was 39 µM (active); in [14] it was 19.6 µM (active); in test [15], 49.1 µM (active); in test [16], 49.1 µM (active). Further, the Potency entry in test [20], in test [10] and in [18] was “inactive” in each case.
`N=C1N=C(N)c2cc3ccccc3cc21`: the Potency was 54.9 µM (active) in [1]; 27.5 µM (active) in test [2]; 32.1 µM (active) in test [19]; 54.9 µM (active) in test [4]; 43.6 µM (active) in test [5]; 24.5 µM (active) in test [6]. In addition, the Potency in test [7] is 24.5 µM (active); in test [8] it was 24.5 µM (active); in test [11] it was 33.4 µM (active); in test [12], 54.9 µM (active); in test [13] it was 38.9 µM (active); in test [14], 24.5 µM (active). In addition, in test [15], the Potency was 43.6 µM (active). The Potency result in test [20], in test [10] and in test [18] was “inactive” in each case.
In the case of `NC(=O)N1C(=O)C(C(=O)c2cc(Cl)cs2)c2cc(F)c(Cl)cc21` (stereo not given), the Potency result in test [1], in test [2], in test [4], in test [5], in test [7] and in [9] was “inactive” in each case. The Potency result in [10], in test [12], in test [13], in test [14], in test [15] and in [17] was “inactive” in each case. For the same molecule, the max response in test [19] was -0.493%.
Regarding `CCCCCCCCCCCCCCCC[N+](C)(C)CCN(Cc1ccc(OC)cc1)c1ncccn1`, the Potency in test [1] was 19 µM (active); in test [2], 1.34 µM (active); in test [19] it was 0.952 µM (active); in test [4], 8.49 µM (active); in test [5], 9.52 µM (active); in test [6] it was 6.01 µM (active). Also, the Potency in test [7] was 6.74 µM (active); in test [8], 6.01 µM (active); in test [9], 9.52 µM (active); in test [11], 6.74 µM (active); in test [12] it was 19 µM (active); in test [13], 8.49 µM (active). Also, the Potency in test [14] was 1.07 µM (active); in test [15], 2.13 µM (active); in test [16] it was 19 µM (active); in [17], 19 µM (active). The Potency result in test [20] is “inactive”.
For the molecule `CCN(Cc1cccnc1)C(=O)c1cccc(Cl)c1[C@]1(C)C(=O)N(Cc2ccc(OC)cc2OC)c2ccc(Cl)cc21`, the Potency result in [1], in [4], in test [5], in [7], in test [8] and in [20] was “inactive” throughout. Besides, the Potency entry in [9], in test [10], in [11], in test [12], in [16] and in [18] was “inactive” each time. The Potency result in [17] is “inactive”. The Potency is 22.9 µM (active) in test [2], 20.4 µM (active) in test [19], 20.4 µM (active) in test [14] and 20.4 µM (active) in test [15].
As for `Cc1ccc2oc(CN(Cc3ccccc3)C(=O)Nc3c(F)cc(F)cc3F)c(-c3ccc(Cl)cc3)c2c1`, the Potency entry in [1], in [2], in test [4], in test [5], in [7] and in test [8] was “inactive” throughout. The Potency entry in test [20], in [9], in test [10], in [11], in test [12] and in test [14] was “inactive” in each case. The Potency entry in [15], in test [16], in test [18] and in test [17] was “inactive” throughout. Further, in [19], the max response was -18.1%.
Consider `Cc1onc(-c2ccccc2Cl)c1C(=O)N[C@@H]1C(=O)N2[C@@H]1SC(C)(C)[C@@H]2C(=O)O`, for which the Potency result in test [1], in test [2], in test [4], in test [5], in test [6] and in test [7] was “inactive” throughout. For the same molecule, the Potency entry in test [8], in test [20], in test [9], in [10], in test [11] and in test [12] was “inactive” each time. Further, the Potency entry in test [13], in [14], in test [15], in [16], in [18] and in [17] was “inactive” in each case. Further, the max response in test [19] is -0.669%.
